From PubChem
TEAD-YAP block – TEAD-YAP interaction inhibition; AID 1259422; inhibition, % at 9.12 µM; HEK-TIYL cells, TEAD-Gal4/YAP UAS-luciferase luminescence; hit rate 1.4% among 640,000; in the data active = inhibition above about 32%
FBW7 activator – human FBW7 E3 ligase activation, primary screen; AlphaScreen FBW7–phospho-cyclin E peptide binding, activator screen; AID 1259310; hit rate 0.13% among 650,000; normalized activity (activation), % at 26.1 µM; Q969H0; in the data active = normalized activity above about 1.9%;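 note: purified mutant Fbw7 with reduced substrate affinity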
GPR151 ag – human GPR151 activation. Q8TDV0. PathHunter beta-arrestin GPR151 cells, luminescence. activation, % at 11.2 µM. hit rate 1% among 650,000; in the data active = activation above about 4.9%
MITF inh – inhibitors of human MITF; O75030; AlphaScreen MITF homodimerization, bead proximity signal; inhibition, % at 2.6 µM; hit rate 0.91% among 650,000; AID 1259374; in the data active = inhibition above about 50%
Numbers stand for hits; – = inactive; ! = not confirmed by another sample. In the library only some 3.5% were active in any assay of this set; here they are far more common.

SMILES	TEAD-YAP block	FBW7 activator	GPR151 ag	MITF inh
CCOC(=O)c1sc2ncn(CC(=O)NCCC3=CCCCC3)c(=O)c2c1C	–	2.2	–	–
CCOC(=O)c1ccc(NC(=S)Nc2cccc(OC)c2)cc1	62	–	–	–
CC(=O)Nc1nc2ccc(NC(=O)c3c([N+](=O)[O-])cnn3C)cc2s1	53.0	–	–	–
CCCC(=O)Nc1nc2ccccc2s1	–	–	–	–
Clc1ccc(Nc2nc3nonc3nc2N2CCCCC2)cc1	33	–	–	–
CN1CCN(C(=O)c2ccc(-c3nc(C(=O)Nc4ccc(Oc5ccccc5)cc4)cs3)cc2)CC1	43.8	–	–	–
O=C(c1ccc2cncc(-c3ccsc3)c2n1)N1CCC(O)CC1	61	–	–	–
O=C(NNC(=O)C1c2ccccc2Oc2ccccc21)Nc1ccc2c(c1)OCO2	61	–	–	–
CCN(CC)c1ccc(C2NC(=O)c3ccccc3N2)cc1 (centres undefined)	79	–	–	–
N#Cc1c(NC(=O)C2CC2c2ccccc2)sc2c1CCC2 (centres undefined)	43	–	–	–
O=C(c1ccc(CS(=O)c2ccccc2)o1)N1CCN(c2ccccc2)CC1 (centres undefined)	42	–	–	–
Fc1ccc(-c2cc(NC3CC3)nc(-c3ccccn3)n2)cc1	90	–	–	–
CCn1c(CN2CCN(c3ccccc3)CC2)nc2c1c(=O)n(C)c(=O)n2C	46	–	–	–
O=C(NCCn1ccc2ccccc21)c1cc([N+](=O)[O-])ccc1Cl	32.8	–	–	–
COc1ccccc1N/C=C/C(=O)c1ccccc1	46	–	–	–
CC(=O)N(c1cccc(C)c1)c1nc(-c2cc3ccccc3oc2=O)cs1	–	–	–	–
O=C1C=C(c2ccccc2)Sc2ccccc2N1	–	–	–	–
COc1ccc(-c2nc(NCCCN3CCCC3=O)c3ncn(-c4ccsc4)c3n2)cc1	58	–	–	–
Clc1ccc(OCCN2CCNCC2)cc1	–	–	–	–
CCc1ccc(C2=CC(c3ccccc3F)n3c(nc4ccccc43)N2)cc1 (centres undefined)	68	–	–	–
Cc1ccc(NC(=O)CN2C(=O)N/C(=C/c3cccn3-c3ccc(C(=O)O)cc3)C2=O)cc1	–	–	–	79
N#Cc1nc(-c2ccccc2)oc1NCCCn1ccnc1	–	–	–	–
COc1ccc(-c2csc(NC(=O)c3ccccc3NS(=O)(=O)c3ccc(C)cc3)n2)cc1	37.7	–	–	–
CNC[C@H](O)c1ccc(O)c(O)c1	–	–	–	56!
CCOC(=O)c1cnc2c(OC)cccc2c1Nc1ccccc1OC	–	–	–	–
SMILES	TEAD-YAP block	FBW7 activator	GPR151 ag	MITF inh
NC(=O)c1c(NC(=O)C2CC2c2ccccc2)sc2c1CCCC2 (centres undefined)	–	–	–	–
COc1cccc(C(=O)O/N=C(\N)c2cccnc2)c1	–	–	–	–
CC[C@]1(O)CC2CN(CCc3c([nH]c4ccccc34)[C@@](C(=O)OC)(c3cc4c(cc3OC)N(C)[C@H]3[C@@](O)(C(=O)OC)[C@H](OC(C)=O)[C@]5(CC)C=CCN6CC[C@]43[C@@H]65)C2)C1 (some centres undefined)	59	–	–	–
COC(=O)C12CC3CC(CC(NC(=O)C4CCN(S(C)(=O)=O)CC4)(C3)C1)C2	–	–	–	–
CN(C)CCNC(=O)c1ccc(Sc2ccccc2Cl)c([N+](=O)[O-])c1	–	–	–	–
COc1cc(-c2c3cc(O)c(=O)cc-3oc3cc(O)c(O)cc23)ccc1C	–	–	–	106
O=C(/C=C/c1ccccc1)N1CCN(c2ccc(Nc3ccncc3)nn2)CC1	–	–	–	–
CN1c2ccc(F)cc2C(C)(C)C12C=Cc1cc([N+](=O)[O-])ccc1S2 (centres undefined)	–	–	–	–
COc1ccccc1-c1nc(Cn2cnc3cc(C)c(C)cc32)no1	32.7	–	–	–
COc1cc(C=O)ccc1OCCN1CCOCC1	40	–	–	–
CCOC(=O)N1CCN(c2c(NCCCN(CC)c3cccc(C)c3)c(=O)c2=O)CC1	–	–	–	68.4
Cc1ccc(C2C(C#N)=C(N)Oc3n[nH]c(-c4ccccc4)c32)cc1 (centres undefined)	–	–	–	–
O=C(CSc1cc(N2CCCC2)ncn1)c1ccccc1	76	–	–	–
COc1ccc2c(c1)C(=O)N(CCc1ccccc1)C(=O)C2	–	–	–	–
Cc1ccc(O)c(NC(=O)COc2ccc(I)cc2)c1	–	–	–	–
CC(C)n1nccc1-c1nnc(NC(=O)c2ccc(Cl)cc2Cl)o1	–	–	–	–
